High-throughput results from PubChem.
Pf apPOL block: Pf-apPOL DNA polymerase inhibition | Recombinant Pf-apPOL, molecular beacon fluorescence, 1.5 h | 210,000 tested, 0.25% active | inhibition, % at 10 µM
mHTT-CaM PPI inh: inhibitors of human mutant huntingtin-calmodulin interaction; AlphaScreen His-mHTT/GST-CaM binding, luminescence; inhibition, % at 15 µM; 190,000 tested, 3.6% active; AID 1671202
Target sequence (P42858 whole entry, looked up, change not shown): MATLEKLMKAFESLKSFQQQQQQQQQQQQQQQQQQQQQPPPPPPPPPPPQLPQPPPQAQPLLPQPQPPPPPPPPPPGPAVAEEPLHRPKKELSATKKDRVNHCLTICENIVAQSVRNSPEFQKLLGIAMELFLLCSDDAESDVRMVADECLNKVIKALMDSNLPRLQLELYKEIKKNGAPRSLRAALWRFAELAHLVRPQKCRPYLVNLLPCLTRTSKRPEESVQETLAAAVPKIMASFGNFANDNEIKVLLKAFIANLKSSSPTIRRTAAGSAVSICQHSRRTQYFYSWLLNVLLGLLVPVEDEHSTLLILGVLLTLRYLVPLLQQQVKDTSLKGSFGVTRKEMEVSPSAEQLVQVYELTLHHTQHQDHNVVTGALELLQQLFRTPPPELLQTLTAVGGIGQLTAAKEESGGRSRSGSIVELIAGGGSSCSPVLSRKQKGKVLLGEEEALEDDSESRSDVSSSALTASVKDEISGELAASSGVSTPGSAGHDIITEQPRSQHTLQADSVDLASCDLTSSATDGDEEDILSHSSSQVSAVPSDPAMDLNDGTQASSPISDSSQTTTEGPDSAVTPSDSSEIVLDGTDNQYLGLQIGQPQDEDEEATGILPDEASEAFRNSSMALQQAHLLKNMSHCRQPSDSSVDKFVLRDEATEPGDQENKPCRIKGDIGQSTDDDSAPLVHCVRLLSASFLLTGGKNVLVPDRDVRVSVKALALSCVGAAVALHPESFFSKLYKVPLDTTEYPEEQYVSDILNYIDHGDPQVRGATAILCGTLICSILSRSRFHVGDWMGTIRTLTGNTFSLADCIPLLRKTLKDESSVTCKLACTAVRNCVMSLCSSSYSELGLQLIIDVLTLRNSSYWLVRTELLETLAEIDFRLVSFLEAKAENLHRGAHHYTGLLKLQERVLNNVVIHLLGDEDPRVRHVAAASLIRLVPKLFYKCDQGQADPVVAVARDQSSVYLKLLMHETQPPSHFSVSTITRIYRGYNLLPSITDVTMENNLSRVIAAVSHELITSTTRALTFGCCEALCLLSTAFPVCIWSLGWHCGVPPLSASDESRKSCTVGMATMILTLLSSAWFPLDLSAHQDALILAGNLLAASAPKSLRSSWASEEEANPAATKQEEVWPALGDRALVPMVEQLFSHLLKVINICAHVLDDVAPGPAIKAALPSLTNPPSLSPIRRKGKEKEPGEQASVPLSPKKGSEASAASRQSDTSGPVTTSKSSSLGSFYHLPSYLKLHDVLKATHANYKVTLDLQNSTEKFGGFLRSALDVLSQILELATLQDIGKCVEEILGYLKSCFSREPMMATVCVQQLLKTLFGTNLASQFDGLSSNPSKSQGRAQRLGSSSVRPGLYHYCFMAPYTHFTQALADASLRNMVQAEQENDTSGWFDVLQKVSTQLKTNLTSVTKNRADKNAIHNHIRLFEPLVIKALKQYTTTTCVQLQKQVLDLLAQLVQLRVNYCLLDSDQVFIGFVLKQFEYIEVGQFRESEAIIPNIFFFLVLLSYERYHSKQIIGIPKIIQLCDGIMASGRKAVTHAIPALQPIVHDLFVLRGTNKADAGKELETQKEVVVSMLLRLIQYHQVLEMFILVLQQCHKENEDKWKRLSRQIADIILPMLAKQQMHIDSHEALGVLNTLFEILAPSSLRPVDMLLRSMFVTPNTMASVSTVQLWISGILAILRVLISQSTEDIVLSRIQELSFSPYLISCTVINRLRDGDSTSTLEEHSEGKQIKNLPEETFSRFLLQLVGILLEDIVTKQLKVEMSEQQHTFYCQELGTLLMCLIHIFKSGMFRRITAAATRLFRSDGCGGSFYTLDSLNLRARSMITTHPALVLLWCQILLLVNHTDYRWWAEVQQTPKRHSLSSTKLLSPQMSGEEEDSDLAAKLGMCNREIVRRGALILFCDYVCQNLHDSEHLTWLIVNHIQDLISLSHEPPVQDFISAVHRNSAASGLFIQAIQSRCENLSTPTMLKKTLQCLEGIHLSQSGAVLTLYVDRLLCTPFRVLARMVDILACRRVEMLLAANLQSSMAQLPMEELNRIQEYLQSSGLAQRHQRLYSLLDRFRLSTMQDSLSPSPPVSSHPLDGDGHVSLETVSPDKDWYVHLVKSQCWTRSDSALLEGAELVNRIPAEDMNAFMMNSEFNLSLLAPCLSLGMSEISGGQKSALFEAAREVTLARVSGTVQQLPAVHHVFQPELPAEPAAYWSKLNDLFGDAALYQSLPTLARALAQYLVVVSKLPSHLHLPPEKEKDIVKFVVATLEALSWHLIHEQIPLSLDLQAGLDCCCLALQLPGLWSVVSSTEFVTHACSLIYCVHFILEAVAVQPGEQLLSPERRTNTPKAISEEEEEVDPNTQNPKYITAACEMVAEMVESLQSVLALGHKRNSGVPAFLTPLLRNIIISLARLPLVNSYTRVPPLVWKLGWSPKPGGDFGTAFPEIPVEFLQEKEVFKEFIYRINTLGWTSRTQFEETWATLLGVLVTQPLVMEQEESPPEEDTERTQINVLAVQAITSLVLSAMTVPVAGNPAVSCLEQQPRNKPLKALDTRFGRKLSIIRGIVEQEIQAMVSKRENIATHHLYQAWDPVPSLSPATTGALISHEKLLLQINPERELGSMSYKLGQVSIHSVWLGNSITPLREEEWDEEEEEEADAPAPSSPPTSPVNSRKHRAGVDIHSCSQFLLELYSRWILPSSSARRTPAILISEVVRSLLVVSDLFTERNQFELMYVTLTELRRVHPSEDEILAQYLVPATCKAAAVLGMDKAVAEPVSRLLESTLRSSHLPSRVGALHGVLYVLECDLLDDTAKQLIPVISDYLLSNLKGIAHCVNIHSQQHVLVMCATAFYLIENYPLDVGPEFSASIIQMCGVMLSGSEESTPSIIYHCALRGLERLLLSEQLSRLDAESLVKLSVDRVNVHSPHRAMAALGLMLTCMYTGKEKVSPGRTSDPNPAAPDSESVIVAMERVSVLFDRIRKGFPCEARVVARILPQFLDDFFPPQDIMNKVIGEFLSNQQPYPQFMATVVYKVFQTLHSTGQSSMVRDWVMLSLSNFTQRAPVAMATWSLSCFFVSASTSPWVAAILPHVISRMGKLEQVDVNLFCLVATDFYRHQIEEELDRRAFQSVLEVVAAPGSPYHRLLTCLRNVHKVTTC
Large screens that a line does not name were inactive. In the library only some 3.6% were active in any assay of this set; here they are far more common. Cut-off read from the data, not from the text of the source: active = inhibition above about 50%; inactive = the rest.

O=C(c1ccc(F)cc1F)N1CCC(n2nc(-c3ccsc3)ccc2=O)CC1	mHTT-CaM PPI inh 100.0
COc1ccc(OC)c(NC(=O)N2CCc3nc[nH]c3C2)c1	none
CCCC(=O)N1CCCC1c1nc2cc(-c3ccccc3F)ccc2o1 (centres undefined)	none
Cc1ccc(-c2ccc(CN3C(C)C(=O)N(Cc4cn(Cc5ccco5)nn4)CCS3(=O)=O)cc2)c(C)c1 (centres undefined)	mHTT-CaM PPI inh 84
Cc1ccccc1NC(=O)C(C)N1C(=O)CCCc2ccccc21 (centres undefined)	none
Cc1cc(C)c(S(=O)(=O)NCCC2CCN(C(=O)c3ccccc3)CC2)cc1C	mHTT-CaM PPI inh 64
COc1ccc(N2CC(C(=O)N3CCN(C4CCCC4)CC3)CC2=O)cc1 (centres undefined)	none
COc1ccccc1N1CCN(C(=O)C2CCCc3c2[nH]c2ccccc32)CC1 (centres undefined)	mHTT-CaM PPI inh 59
CCN(CC)S(=O)(=O)c1ccc(-c2csc(C)n2)s1	none (no result: mHTT-CaM PPI inh)
Cc1cc(C)c(C(=O)N2CCC(CC(=O)NCc3ccc(F)cc3)CC2)[nH]1	none
COc1ccc(-n2cc(C(=O)N3CCN(c4ccccc4F)CC3)c3ccccc3c2=O)cc1	none
Cc1ccc(C)c(C(=O)N2CCCC(COc3ccc(C(=O)NC(C)C)cc3)C2)c1 (centres undefined)	none
COc1cc2c(cc1OC)CN(Cc1ccc(Cl)c(Cl)c1)CC2	mHTT-CaM PPI inh 55
O=C(c1cccs1)N1CCN(C(=O)C2CC2c2ccccc2)CC1 (centres undefined)	none
CCOC(=O)C(C)Sc1ccc2nnc(CCNC(=O)c3ccc(OC)cc3)n2n1 (centres undefined)	none
OC(COCC12CC3CC(CC(C3)C1)C2)CN1CCN(Cc2ccccc2)CC1 (centres undefined)	none
COc1ccc(OC)c2sc(N(CCCn3ccnc3)C(=O)Cc3ccccc3)nc12	mHTT-CaM PPI inh 68
CCCNC(=O)NC1(C(F)(F)F)Oc2ccc(Cl)cc2O1 (centres undefined)	none
Cc1ccccc1-c1ccc(CN2C(C)C(=O)N(Cc3cn(Cc4ccco4)nn3)CCS2(=O)=O)cc1 (centres undefined)	mHTT-CaM PPI inh 92
O=C(Nc1c(C(=O)Nc2ccccc2)cnn1-c1ccccc1)c1ccccc1	none
O=C(O)CN1C(=O)C(=O)C(=C(O)c2ccc(Cl)cc2)C1c1ccccc1[N+](=O)[O-] (centres undefined)	none
COC(=O)Cc1c(C)ncnc1OCC(=O)Nc1ccc2c(c1)OCCO2	none (no result: mHTT-CaM PPI inh)
CC1(C)C(C=C(Cl)Cl)C1C(=O)Nc1ccccc1[N+](=O)[O-] (centres undefined)	mHTT-CaM PPI inh 56
Brc1ccc2c(c1)[C@@H]1C=CC[C@@H]1[C@H](c1ccncc1)N2	none (no result: Pf apPOL block)
O=C(Nc1ccc(F)c(F)c1)c1ccc(F)c(S(=O)(=O)NCc2ccccc2)c1	none
CC(=O)COc1ccc2c(c1)OC(=CC1=Cc3ccccc3OC1)C2=O	none
CCCc1nnc(NC(=O)C2CC(=O)N(CCc3c[nH]c4ccc(OC)cc34)C2)s1 (centres undefined)	none
CCN1C(=O)/C(=C\c2nc3ccccc3c(=O)n2CC)c2ccccc21	mHTT-CaM PPI inh 100.0
O=C1C2CC(Br)C(Br)CC2C(=O)N1CC1CCCO1 (centres undefined)	none
CC(C)C(=O)N1CCN(C(C(=O)N2CCCCC2)C2CCCC2)CC1 (centres undefined)	none
Cc1ccc(CNC(=O)c2ccc(F)cc2)cc1	none
CCc1nc2c(c(=O)n1CC(=O)Nc1ccc(C)cc1F)CN(Cc1ccccc1)CC2	none
Cc1cccc(N2CCN(C(=O)c3ccc4c(=O)n5c(nc4c3)SCC5)CC2)c1C	none
COc1cccc(N2CCN(c3nc(C(=O)N(C)C)cs3)CC2)c1	none
CC1=C(C(=O)Nc2ccccc2)C(c2ccc([N+](=O)[O-])cc2)n2nnnc2N1 (centres undefined)	none
CCN1C=C(Cc2cccs2)C2=C(C1)C(c1cccs1)C(C#N)=C(N)O2 (centres undefined)	mHTT-CaM PPI inh 72
Cc1cc(Sc2nc(C)cc(C)c2C#N)nc(N)n1	none (no result: mHTT-CaM PPI inh)
CCCCNC(=O)C1(c2ccc(NC(C)=O)cc2)CCCCC1	none
CC1CCN(C(=O)C2CCN(c3cncnc3N(C)C)CC2)CC1	none
COc1ccccc1N=Cc1cc(OC)c(OCc2ccccc2)cc1[N+](=O)[O-]	mHTT-CaM PPI inh 95.0
COc1cccc(-c2ccc(SCC(=O)Nc3ccccc3C(F)(F)F)nn2)c1	none
Cn1c(-c2ccc(S(=O)(=O)O)o2)nc2ccccc21	none
Cc1ccc2ccc(C(Nc3ccccn3)c3ccsc3)c(O)c2n1 (centres undefined)	mHTT-CaM PPI inh 76
CNC(=O)c1ccc2c(c1)N(C(=O)c1ccc(OC)cc1)CC2	mHTT-CaM PPI inh 100
CN(c1cc2c(c3c1ccn3C)C1CCC2O1)C1CCCCC1 (centres undefined)	mHTT-CaM PPI inh 59
O=C(Nc1nc(-c2ccccn2)cs1)c1ccc([N+](=O)[O-])o1	mHTT-CaM PPI inh 74
COCCCNC(=O)c1cc2c(=O)n3ccccc3nc2n(C2CCCC2)c1=N	none
CCOc1ccc(NC(=O)C2CCCN(C(=O)c3cc(C)cc(C)c3)C2)cc1 (centres undefined)	none
Cc1nc(C(=O)NCCc2ccccn2)c(C)n1C1CCN(S(C)(=O)=O)CC1	none
COc1ccc(C(=O)N2CCc3cn(C)c4cccc(c34)C2)cc1F	none
